This is part of a sample that, as a whole, favours compounds with a hit. Of some 83,000 tested, about 20% had one in any assay.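 The endpoint reported here, percent growth, reads 100 for growth as untreated, 0 for no net growth and -100 for all cells dead.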 The source made the active and inactive calls. Rule for the calls: active = growth percent below 10; inactive = the rest.
Columns and labels:
Experiment in all cases: NCI-60 one-dose screen, 48 h (100 = growth as untreated, 0 = no growth, -100 = all killed)
Conditions in all cases: 10 µM
RPMI-8226 leukemia = test system: RPMI-8226 leukemia
OVCAR-8 ovarian = test system: OVCAR-8 ovarian
OVCAR-5 ovarian = test system: OVCAR-5 ovarian
OVCAR-4 ovarian = test system: OVCAR-4 ovarian
SK-OV-3 ovarian = test system: SK-OV-3 ovarian
IGROV1 ovarian = test system: IGROV1 ovarian
OVCAR-3 ovarian = test system: OVCAR-3 ovarian
HS 578T breast = test system: HS 578T breast
NCI/ADR-RES ovarian = test system: NCI/ADR-RES ovarian
T-47D breast = test system: T-47D breast
MDA-MB-435 melanoma = test system: MDA-MB-435 melanoma
SW-620 colon = test system: SW-620 colon
MCF7 breast = test system: MCF7 breast
HCT-116 colon = test system: HCT-116 colon
HCC-2998 colon = test system: HCC-2998 colon
KM12 colon = test system: KM12 colon
BT-549 breast = test system: BT-549 breast

Measured: growth

COc1ccc(-c2cc(/C=C3\C(=O)Nc4ccc(Cl)cc43)[nH]n2)cc1OC
inactive: RPMI-8226 leukemia 68.6% | OVCAR-8 ovarian 81.4% | OVCAR-5 ovarian 101% | OVCAR-4 ovarian 19% | SK-OV-3 ovarian 94.6% | IGROV1 ovarian 66.8% | OVCAR-3 ovarian 104% | HS 578T breast 87.8% | NCI/ADR-RES ovarian 91.5% | T-47D breast 72.2% | MDA-MB-435 melanoma 91.5% | SW-620 colon 97.1% | MCF7 breast 63.1% | HCT-116 colon 73.2% | HCC-2998 colon 103% | KM12 colon 29.3%

Nc1nc(-c2ccccc2Cl)cc(-c2ccc(Cl)cc2Cl)n1
inactive: RPMI-8226 leukemia 35.2% | OVCAR-8 ovarian 71.2% | OVCAR-5 ovarian 96.2% | OVCAR-4 ovarian 79.6% | SK-OV-3 ovarian 93% | IGROV1 ovarian 74.7% | OVCAR-3 ovarian 85.2% | HS 578T breast 61.9% | NCI/ADR-RES ovarian 79.8% | T-47D breast 63.7% | SW-620 colon 39% | MCF7 breast 45.7% | HCT-116 colon 33% | HCC-2998 colon 83.6% | KM12 colon 53.8%
active: MDA-MB-435 melanoma 0.0733%

Nc1nccc(Nc2ccccc2)n1
inactive: RPMI-8226 leukemia 96.6% | OVCAR-8 ovarian 100% | OVCAR-5 ovarian 95.9% | OVCAR-4 ovarian 108% | SK-OV-3 ovarian 109% | IGROV1 ovarian 127% | OVCAR-3 ovarian 114% | HS 578T breast 107% | NCI/ADR-RES ovarian 111% | T-47D breast 112% | MDA-MB-435 melanoma 107% | SW-620 colon 106% | MCF7 breast 107% | HCT-116 colon 109% | HCC-2998 colon 114% | KM12 colon 101%

COc1ccc(-c2ccc(-c3ccc(C(=N)N)cn3)o2)cc1
inactive: RPMI-8226 leukemia 28.3% | OVCAR-8 ovarian 76.3% | OVCAR-5 ovarian 76.9% | OVCAR-4 ovarian 61.4% | SK-OV-3 ovarian 78.4% | IGROV1 ovarian 75.2% | OVCAR-3 ovarian 97.1% | HS 578T breast 94.1% | NCI/ADR-RES ovarian 88.1% | T-47D breast 69.1% | MDA-MB-435 melanoma 26.4% | SW-620 colon 80.4% | HCT-116 colon 45.9% | HCC-2998 colon 29.1%

C=C(C(=O)c1ccccc1)C(NC(C)(C)C)c1ccccc1 (stereo not given)
inactive: SK-OV-3 ovarian 67.9% | HS 578T breast 36.8% | BT-549 breast 34.8% | KM12 colon 25.8%
active: RPMI-8226 leukemia -3.32% | OVCAR-8 ovarian -32% | OVCAR-5 ovarian -29.2% | OVCAR-4 ovarian -13.1% | IGROV1 ovarian 3.59% | OVCAR-3 ovarian -65.9% | NCI/ADR-RES ovarian -7% | MDA-MB-435 melanoma 7.63% | SW-620 colon -19.7% | MCF7 breast 9.57% | HCT-116 colon -90.6% | HCC-2998 colon 1.14%

COc1ccc(Oc2nc(NC3CCCC3)nc(Sc3ccc(OC)cc3)n2)cc1
inactive: RPMI-8226 leukemia 63.7% | OVCAR-8 ovarian 65.4% | OVCAR-5 ovarian 91.1% | OVCAR-4 ovarian 74.3% | SK-OV-3 ovarian 82.8% | IGROV1 ovarian 64.9% | OVCAR-3 ovarian 77.1% | HS 578T breast 83.8% | NCI/ADR-RES ovarian 66.2% | BT-549 breast 91.9% | MDA-MB-435 melanoma 89% | SW-620 colon 87.9% | MCF7 breast 69.3% | HCT-116 colon 45.1% | HCC-2998 colon 98.8% | KM12 colon 83.9%

Oc1[nH]c2ccc(Cl)cc2c1/C=c1/ccc2c(c1)N=C(c1cc(F)cc(F)c1)N=2
inactive: RPMI-8226 leukemia 74.4% | OVCAR-8 ovarian 77% | OVCAR-5 ovarian 86.8% | OVCAR-4 ovarian 68.5% | SK-OV-3 ovarian 68% | IGROV1 ovarian 53.6% | HS 578T breast 63% | NCI/ADR-RES ovarian 54.2% | T-47D breast 88.4% | SW-620 colon 53.8% | HCT-116 colon 52.2% | HCC-2998 colon 86.2% | KM12 colon 44.4%
active: OVCAR-3 ovarian 7.12% | MDA-MB-435 melanoma 1.43% | MCF7 breast 5.27%

C#Cc1ccc(-n2c(/C=C/c3ccc4ccccc4c3)nc3ncccc3c2=O)cc1
active: RPMI-8226 leukemia -8.86% | OVCAR-4 ovarian -3.79%
inactive: OVCAR-8 ovarian 38.5% | OVCAR-5 ovarian 105% | SK-OV-3 ovarian 68.9% | IGROV1 ovarian 52.7% | OVCAR-3 ovarian 17% | HS 578T breast 72.8% | NCI/ADR-RES ovarian 42.5% | BT-549 breast 52.4% | MDA-MB-435 melanoma 12.8% | SW-620 colon 19.2% | MCF7 breast 18.6% | HCT-116 colon 21% | HCC-2998 colon 31.1%

COc1cc(CNc2ccccc2C(=O)N2CCN(C(=O)c3cc(-c4cc(OC)c(OC)c(OC)c4)n4nc(-c5ccccc5)cc4n3)CC2)cc(OC)c1OC
inactive: RPMI-8226 leukemia 52.1% | OVCAR-8 ovarian 65.1% | OVCAR-5 ovarian 88.1% | OVCAR-4 ovarian 61.5% | SK-OV-3 ovarian 59.9% | IGROV1 ovarian 44.7% | HS 578T breast 42.9% | NCI/ADR-RES ovarian 15.6% | T-47D breast 60.6% | SW-620 colon 26.3% | HCT-116 colon 21.6% | HCC-2998 colon 40.3% | KM12 colon 17.8%
active: OVCAR-3 ovarian 4.83% | MDA-MB-435 melanoma -47.6%

COc1cc(C)ccc1C(=O)c1ccc(C)cc1OC
active: OVCAR-3 ovarian -39.2% | HS 578T breast -12.6% | NCI/ADR-RES ovarian -2.71% | MDA-MB-435 melanoma -69.8%
inactive: RPMI-8226 leukemia 21.9% | OVCAR-8 ovarian 23.9% | OVCAR-5 ovarian 46.8% | OVCAR-4 ovarian 63.1% | SK-OV-3 ovarian 17.1% | IGROV1 ovarian 37.2% | T-47D breast 50.6% | SW-620 colon 10.1% | MCF7 breast 21.1% | HCC-2998 colon 40% | KM12 colon 22.1%

Source: PubChem BioAssay (NCI)
